DT40 TDP1 no CPT: qHTS for Inhibitors of human tyrosyl-DNA phosphodiesterase 1 (TDP1): qHTS in cells in absence of CPT; Potency, µM (titrated, usually from 46.2 µM), for the others: at the highest dose activity change, negative = growth inhibition, actives largely listed as inhibitors; hit rate 15% among 420,000; DT40 Tdp1-/- hTDP1 cells, no CPT, ATP luminescence, 48 h; AID 686978, 2013; also: potency is read from the fitted curve at half-maximal effect; nearly all actives have a fitted effect of over 55% in size
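No-CPT arm: Tdp1-/-;hTDP1 DT40 cells (400/well) plus compounds, incubated ≥48 hr at 37 °C. Readout CellTiter-Glo luminescence.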
IL1B secr inh: blocks inflammasome-driven IL-1 beta release; THP-1 LPS/ATP IL-1B secretion, AlphaLISA, 16 h; active compounds read low; activity change, % at 57.5 µM; hit rate 4.7% among 360,000; in the data active = activity change below about -50%; inconclusive = mostly about -30% to -49%
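THP-1 cells pretreated 1 hr with compounds (up to 57.5 uM final), then stimulated with LPS (250 ng/mL final) plus ATP (1.25 mM final); secreted IL-1B measured by AlphaLISA after 16 hr, decreased signal indicating inhibition.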
RORg inh: ROR gamma (mouse) transcription inhibition | P51450 | Drosophila S2 Gal4-RORgamma UAS-luciferase reporter, 20 h | hit rate 5.4% among 310,000 | Potency, µM (titrated, usually from 53.6 µM), without a hit: at the highest dose activity change, negative = inhibition, most hits filed as inhibitors; also: potency is read from the fitted curve at half-maximal effect; nearly all actives have a fitted effect of over 60% in size
Target sequence (P51450 whole entry, looked up, the tested form may be a part): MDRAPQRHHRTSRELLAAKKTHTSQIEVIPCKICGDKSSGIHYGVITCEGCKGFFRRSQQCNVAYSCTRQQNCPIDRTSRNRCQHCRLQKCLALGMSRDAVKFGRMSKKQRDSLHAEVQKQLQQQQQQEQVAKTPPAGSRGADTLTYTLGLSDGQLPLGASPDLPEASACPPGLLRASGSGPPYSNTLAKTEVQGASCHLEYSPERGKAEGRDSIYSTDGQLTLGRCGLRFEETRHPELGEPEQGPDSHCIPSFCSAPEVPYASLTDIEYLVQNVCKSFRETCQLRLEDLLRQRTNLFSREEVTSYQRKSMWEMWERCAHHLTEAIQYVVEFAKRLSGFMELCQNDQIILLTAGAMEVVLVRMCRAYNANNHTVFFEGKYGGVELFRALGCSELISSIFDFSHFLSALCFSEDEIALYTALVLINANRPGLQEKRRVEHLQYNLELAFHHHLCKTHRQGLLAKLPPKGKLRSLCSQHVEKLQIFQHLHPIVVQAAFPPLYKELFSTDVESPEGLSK
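Stable Schneider cell line, Gal4 DNA-binding domain fused to ROR gamma, UAS-luciferase. Cmpd 1 hr RT → CuSO4 700 uM final → 20 hr RT → luciferase reagent 10 min → luminescence.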
ELG1 repair inh: ELG1-dependent DNA repair inhibition | HEK293T ELG1-luciferase reporter, luminescence, 16 h; DNA damage induced by 5-fluorouridine | Potency, µM (doses to about 46.1 µM), without a hit: at the highest dose activity change, negative = inhibition, hits mostly inhibitors | hit rate 2.3% among 330,000 | AID 504467; also: potency is read from the fitted curve at half-maximal effect; nearly all actives have a fitted effect of over 55% in size
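Luminescence from the luciferase reporter, measured 30 min after ONE-Glo reagent at room temperature, was the read-out. Beforehand, 2,000 cells per well were exposed for 16 hr at 37 °C to 5-fluorouridine together with compound or vehicle.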
Gal4-VP16 FLuc: counter-screen for ROR gamma inhibitors: Gal4-VP16 reporter | Drosophila S2 Gal4-VP16 UAS-luciferase, luminescence, 20 h | Potency, µM (series often up to 53.6 µM), for the others: at the top dose activity, negative = inhibition, actives largely listed as inhibitors | hit rate 3.5% among 310,000 | AID 2546;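 also: Gal4-VP16 expression switched on by copper sulfate through the metallothionein promoter; potency is read from the fitted curve at half-maximal effect; nearly all actives have a fitted effect of over 50% in size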
TDP1 cell CPT: DT40-hTDP1 cell growth loss with CPT; chicken DT40 Tdp1-/-;hTDP1 cells + 20 nM CPT, ATP luminescence, 48 h; Potency, µM (titrated, usually from 46.2 µM), for the others: top-dose activity change, negative = growth inhibition, most hits filed as inhibitors; hit rate 12% among 420,000; also: potency is read from the fitted curve at half-maximal effect; nearly all actives have a fitted effect of over 55% in size
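Chicken DT40 Tdp1-/- cells complemented with human TDP1, 400 cells/well, exposed to compounds plus 20 nM camptothecin for at least 48 h at 37 C; viability read as ATP content by CellTiter-Glo luminescence.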
The depositor's hits bear a star; [ ] = another dose, or the depositor's remark. In the library only some 21% were active in any assay of this set; here they are far more common. Unless noted, calls follow the shape of the dose curve; as a rule, active = well fitted curve in the direction sought with a large enough effect; inconclusive = small, poorly fitted or top-dose-only effect, or another doubt; inactive = no such curve, though single readings can be large; an effect the other way counts as inactive or inconclusive. % is scaled to controls: 0 for no effect and ±100 for the full control effect.

Cc1c(-c2ccccc2)nc2ccccc2c1C(=O)Oc1ccc([N+](=O)[O-])cc1 was read as DT40 TDP1 no CPT 5.8µM*, IL1B secr inh -51*, RORg inh 18%, ELG1 repair inh inconclusive, Gal4-VP16 FLuc -2% and TDP1 cell CPT 8.2µM*.
CCOc1ccc(CCN2C(=O)C(=O)N([C@@H](Cc3ccccc3)CN3CCC[C@H]3CN3C(=O)C(=O)NC[C@@H]3Cc3ccc(O)cc3)C[C@@H]2CC(C)C)cc1 was read as DT40 TDP1 no CPT inconclusive, IL1B secr inh -14 and TDP1 cell CPT inconclusive.
Screening O=C(Nc1ccc2c(c1)oc1ccccc12)C1CC1 returned DT40 TDP1 no CPT 9.2µM*, IL1B secr inh 43, RORg inh 3%, ELG1 repair inh inconclusive, Gal4-VP16 FLuc -3% and TDP1 cell CPT 15µM*.
COc1cccc(CNC(=O)Cn2cc3c(n2)-c2c(oc(C(=O)N4CCOCC4)c2C)CC3)c1 was read as DT40 TDP1 no CPT 21µM* and TDP1 cell CPT 18µM*.
`NC(=S)N/N=C/c1ccccc1OCCSc1ccc(Cl)cc1` gave DT40 TDP1 no CPT 15µM*, IL1B secr inh inconclusive, RORg inh inconclusive, ELG1 repair inh inconclusive, Gal4-VP16 FLuc 28µM* and TDP1 cell CPT 13µM*.
Screening Cc1ccc(C)c(C(O)c2ncc(-c3ccc(C(F)(F)F)cc3)[nH]2)c1 (stereo unspecified) returned DT40 TDP1 no CPT inconclusive, IL1B secr inh -16 and TDP1 cell CPT inconclusive.
For N#Cc1c(NC(=O)CSc2ncn[nH]2)sc2c1CCCCC2 the results were DT40 TDP1 no CPT -25%, IL1B secr inh -16, RORg inh 0.4µM*, ELG1 repair inh inconclusive, Gal4-VP16 FLuc 0.16µM* and TDP1 cell CPT -15%.
`Cc1ccc(S(=O)(=O)Oc2ccccc2/C=N/NC(=O)c2nn(C)cc2[N+](=O)[O-])cc1` gave DT40 TDP1 no CPT 16µM*, IL1B secr inh inconclusive, RORg inh 83%, ELG1 repair inh inconclusive, Gal4-VP16 FLuc -14% and TDP1 cell CPT inconclusive.
`COc1ccc(NC2=CC(=O)CC(c3ccccc3)C2)c(OC)c1` (stereo unspecified) gave DT40 TDP1 no CPT 3.3µM*, IL1B secr inh -11, RORg inh inconclusive, ELG1 repair inh inconclusive, Gal4-VP16 FLuc -4% and TDP1 cell CPT 4.1µM*.
O=C(NC1CCSc2ccccc21)c1ccc(C(F)(F)F)cc1 (stereo unspecified) was read as DT40 TDP1 no CPT -12%, IL1B secr inh 33, RORg inh -27%, ELG1 repair inh -4%, Gal4-VP16 FLuc inconclusive and TDP1 cell CPT 18%.
CCOc1ccccc1C(=O)NC1CC2CCCC(C1)N2Cc1nnnn1Cc1ccco1 (stereo unspecified) was read as DT40 TDP1 no CPT 16µM*, IL1B secr inh inconclusive, RORg inh 0%[10 µM], ELG1 repair inh inconclusive, Gal4-VP16 FLuc 5% and TDP1 cell CPT inconclusive.
For Cc1ccc(NC(=O)CSc2nc3ccccc3n2CC(=O)N(C)C2CCCCC2)cc1C the results were DT40 TDP1 no CPT 18µM* and TDP1 cell CPT inconclusive.
`Cc1ccc(S(=O)(=O)N2CCC(=O)N(C(COCc3ccc(Cl)c(Cl)c3)Cc3ccccc3)CC2)cc1` (stereo unspecified) gave DT40 TDP1 no CPT 23µM*, IL1B secr inh 48, RORg inh 9%, ELG1 repair inh -16%, Gal4-VP16 FLuc -5% and TDP1 cell CPT inconclusive.
`CC(C)[C@@H](CC(=O)N[C@@H]1CCCC[C@H]1C(=O)N[C@H](CC(=O)N[C@@H](CCC(=O)O)CC(=O)O)Cc1ccccc1)NC(=O)C[C@H](CO)NC(=O)[C@@H]1CNCC[C@H]1N` gave RORg inh 0% and Gal4-VP16 FLuc -4%.
Screening O=C(N/N=C/c1ccccn1)c1cc(-c2cccc3ccccc23)n[nH]1 returned DT40 TDP1 no CPT -27%, IL1B secr inh 0, RORg inh -37%, ELG1 repair inh -26%, Gal4-VP16 FLuc 13% and TDP1 cell CPT inconclusive.
For CCOC(=O)C1=CNS(=O)(=O)NC1c1ccc(C[C@H](NC(=O)CNC(=O)CCc2ccccc2)C(N)=O)cc1 (stereo partly specified) the results were DT40 TDP1 no CPT -2%, IL1B secr inh 22, ELG1 repair inh 22% and TDP1 cell CPT -1%.
`Cc1c(C(=O)NCCSCc2c(F)cccc2Cl)cnn1-c1ccc(F)cc1` gave DT40 TDP1 no CPT 26µM*, IL1B secr inh -21, RORg inh 1%, ELG1 repair inh -30%, Gal4-VP16 FLuc inconclusive and TDP1 cell CPT inconclusive.
COC(=O)C1CCN(C(=O)/C(C)=C\c2ccccc2)CC1 was read as DT40 TDP1 no CPT -5%, IL1B secr inh 18, RORg inh 8%, ELG1 repair inh 29%, Gal4-VP16 FLuc 17% and TDP1 cell CPT 12%.
Screening C[C@@H](C(=O)NC1CCCCC1)N1C(=O)N2CCc3c([nH]c4ccccc34)[C@@]2(C)C1=O returned DT40 TDP1 no CPT inconclusive, IL1B secr inh 6, RORg inh inconclusive, ELG1 repair inh inconclusive, Gal4-VP16 FLuc -1% and TDP1 cell CPT inconclusive.
N#CCCN1CCC(NC(=O)OCc2ccccc2)CCC1=O (stereo unspecified) was read as DT40 TDP1 no CPT -2%, IL1B secr inh 40, RORg inh -12%, ELG1 repair inh 7%, Gal4-VP16 FLuc -1% and TDP1 cell CPT -1%.
Screening O=C(CSc1ccccn1)N1CCN(C(=O)CSc2ccccn2)CC1 returned DT40 TDP1 no CPT 2%, IL1B secr inh 20, RORg inh 16%, ELG1 repair inh 0%, Gal4-VP16 FLuc -4% and TDP1 cell CPT 5%.
For COc1ccc(C(=O)NC(=S)NNC(=O)c2ccc(NC(=O)C(C)C)cc2)cc1 the results were DT40 TDP1 no CPT 15µM*, IL1B secr inh -4, RORg inh inconclusive, ELG1 repair inh 0%, Gal4-VP16 FLuc 16µM* and TDP1 cell CPT 16µM*.
CC(C)Cn1c(N)c(C(=O)CSc2ncccn2)c(=O)n(C)c1=O was read as DT40 TDP1 no CPT 10µM*, IL1B secr inh 20, ELG1 repair inh -12% and TDP1 cell CPT inconclusive.
CC(=O)c1c(C)[nH]c(C(=O)CN2C(=O)NC3(CCCCC3C)C2=O)c1C (stereo unspecified) was read as DT40 TDP1 no CPT 6%, IL1B secr inh 32, ELG1 repair inh inconclusive and TDP1 cell CPT -2%.
For COc1ccccc1Cc1c(C2CCCCC2)nc2ccc(Cl)cn12 the results were DT40 TDP1 no CPT 26µM*, IL1B secr inh -14 and TDP1 cell CPT 23µM*.
`COc1ccccc1NS(=O)(=O)c1cccc(NC(=O)Cc2cccs2)c1` gave DT40 TDP1 no CPT 26µM*, IL1B secr inh -4, RORg inh 3%[10 µM], ELG1 repair inh 0%, Gal4-VP16 FLuc -7% and TDP1 cell CPT inconclusive.

Bioassay records from PubChem.
